According to PubChem BioAssay AID1159580 (chemical genetic matrix, 2015):
“And” between values parts separate entries of the source, which are not always exact repeats. Equal values may be shown once. Hit rate of the full screen: of about 5,500 compounds, about 2,000 (36%) were called active. Another 18% or so got no clear call; they are omitted. Rule as the data show it: active = normalized growth mostly below about 0.91 (no sharp cut-off); inconclusive = no clear call, values can overlap the other calls; inactive = mostly above about 0.92. The list shows a part of the results.

Assay: chemical genetic growth profiling, strain panel (AID 1159580);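 also: tested at 20 µM; growth read once vehicle control cultures reached saturation at 30 °C; 1 = growth at the plate median or of vehicle wells; lower values mean less growth of the strain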
Settings: S. cerevisiae deletion strains, growth OD

Measured: normalized growth

O=c1c(O)c(-c2ccccc2)oc2ccc3occc3c12
inactive: locus YAL013W, strain DEP1, stronger effect = lower value 0.925 | locus YAL021C, strain ccr4, stronger effect = lower value 0.987 | locus YBR021W, strain FUR4, stronger effect = lower value 0.889 | locus YBR171W, strain sec66, stronger effect = lower value 0.962 | locus YBR229C, strain ROT2, stronger effect = lower value 0.955 | locus YCR088W, strain abp1, stronger effect = lower value 0.93 | locus YDL005C, strain med2, stronger effect = lower value 0.951 | locus YDL185W, strain tfp1, stronger effect = lower value 0.938 | locus YDR001C, strain nth1, stronger effect = lower value 0.956 | locus YDR069C, strain doa4, stronger effect = lower value 0.941 | locus YDR150W, strain NUM1, stronger effect = lower value 0.954 | locus YDR334W, strain swr1, stronger effect = lower value 0.913 | locus YEL061C, strain CIN8, stronger effect = lower value 0.93 | locus YFR010W, strain ubp6, stronger effect = lower value 0.926 | locus YGL167C, strain pmr1, stronger effect = lower value 0.919 | locus YHR013C, strain ard1, stronger effect = lower value 0.921 | locus YHR027C, strain rpn1, stronger effect = lower value 0.937 | locus YHR079C, strain IRE1, stronger effect = lower value 0.956 | locus YIL073C, strain SPO22, stronger effect = lower value 0.733 | locus YJL115W, strain asf1, stronger effect = lower value 0.943 | locus YJL134W, strain LCB3, stronger effect = lower value 0.956 | locus YJL154C, strain vps35, stronger effect = lower value 0.939 | locus YJR066W, strain TOR1, stronger effect = lower value 0.883
0.72 (active) and 0.968 (inactive): locus YHR030C, strain SLT2, stronger effect = lower value
active: locus YAL026C, strain drs2, stronger effect = lower value 0.808 | locus YAL030W, strain snc1, stronger effect = lower value 0.902 | locus YBL061C, strain skt5, stronger effect = lower value 0.811 | locus YBR009C, strain hhf1, stronger effect = lower value 0.627 | locus YBR023C, strain chs3, stronger effect = lower value 0.71 | locus YBR231C, strain swc5, stronger effect = lower value 0.799 | locus YBR279W, strain paf1, stronger effect = lower value 0.796 | locus YCL011C, strain gbp2, stronger effect = lower value 0.814 | locus YCL016C, strain dcc1, stronger effect = lower value 0.766 | locus YCL029C, strain bik1, stronger effect = lower value 0.749 | locus YCL061C, strain MRC1, stronger effect = lower value 0.801 | locus YCL069W, strain vba3, stronger effect = lower value 0.662 | locus YDL035C, strain GPR1, stronger effect = lower value 0.849 | locus YDL040C, strain nat1, stronger effect = lower value 0.93 | locus YDL074C, strain BRE1, stronger effect = lower value 0.671 | locus YDL101C, strain DUN1, stronger effect = lower value 0.858 | locus YDL192W, strain arf1, stronger effect = lower value 0.731 | locus YDR101C, strain arx1, stronger effect = lower value 0.765 | locus YDR137W, strain rgp1, stronger effect = lower value 0.798 | locus YDR159W, strain sac3, stronger effect = lower value 0.742 | locus YDR162C, strain NBP2, stronger effect = lower value 0.782 | locus YDR195W, strain ref2 1.23 [resistant] | locus YDR297W, strain sur2, stronger effect = lower value 0.849 | locus YDR318W, strain mcm21, stronger effect = lower value 0.799 | locus YDR335W, strain msn5, stronger effect = lower value 0.773 | locus YDR388W, stronger effect = lower value 0.847 | locus YDR392W, strain spt3, stronger effect = lower value 0.172 | locus YDR502C, strain sam2, stronger effect = lower value 0.783 | locus YEL003W, strain gim4, stronger effect = lower value 0.814 | locus YEL037C, strain rad23, stronger effect = lower value 0.86 | locus YEL061C, strain CIN8 (second series), stronger effect = lower value 0.71 | locus YER015W, strain faa2, stronger effect = lower value 0.829 | locus YER016W, strain bim1, stronger effect = lower value 0.92 | locus YER110C, stronger effect = lower value 0.767 | locus YER111C, strain swi4, stronger effect = lower value 0.793 | locus YER155C, strain BEM2 (second series), stronger effect = lower value 0.25 | locus YER155C, strain BEM2, stronger effect = lower value 0.807 | locus YER167W, strain BCK2, stronger effect = lower value 0.9 | locus YGL078C, strain dbp3, stronger effect = lower value 0.884 | locus YGL086W, strain mad1, stronger effect = lower value 0.764 | locus YGL173C, strain kem1, stronger effect = lower value 0.833 | locus YGL227W, strain vid30, stronger effect = lower value 0.888 | locus YGL240W, strain doc1, stronger effect = lower value 0.566 | locus YGL248W, strain PDE1, stronger effect = lower value 0.801 | locus YGL253W, strain hxk2, stronger effect = lower value 0.501 | locus YGR135W, strain pre9, stronger effect = lower value 0.713 | locus YGR229C, strain SMI1, stronger effect = lower value 0.416 | locus YGR252W, strain gcn5, stronger effect = lower value 0.593 | locus YHR079C, strain IRE1 (second series), stronger effect = lower value 0.873 | locus YHR094C, strain hxt1, stronger effect = lower value 0.904 | locus YHR142W, strain chs7, stronger effect = lower value 0.367 | locus YHR200W, strain rpn10, stronger effect = lower value 0.798 | locus YIL066C, strain RNR3, stronger effect = lower value 0.833 | locus YIL125W, strain kgd1, stronger effect = lower value 0.886 | locus YIR030C, strain dcg1, stronger effect = lower value 0.794 | locus YJL092W, strain hpr5, stronger effect = lower value 0.879 | locus YJL095W, strain BCK1 (second series), stronger effect = lower value 0.562 | locus YJL129C, strain trk1, stronger effect = lower value 0.852 | locus YJL164C, strain tpk1, stronger effect = lower value 0.781 | locus YJL166W, strain qcr8, stronger effect = lower value 0.74 | locus YJL168C, strain set2, stronger effect = lower value 0.925 | locus YJL187C, strain SWE1 (second series), stronger effect = lower value 0.847 | locus YJR043C, strain POL32, stronger effect = lower value 0.64
0.437 (active) and 0.978 (inactive): locus YJL095W, strain BCK1, stronger effect = lower value
